# Experimental data taken from PubChem BioAssay.
# Potency and affinity values are given separately. Activity calls are given as the source filed them.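 How the source made its calls: active means a dose-response fit showing signal loss, with half-maximal concentration no higher than twice the top tested dose; inconclusive means flat fit between 30% and 70% signal loss, or poor fit; inactive means the rest.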
# Assay: viability loss in HepG2 hepatoma cells – cell-based, cherry-picks, set 2, cytotoxicity control, dose response (AID 687002)
# Conditions: ATP luminescence (CellTiter-Glo), 48 h; series mostly up to 26 µM; activity change, negative = cytotoxicity: at the top concentration
SMILES,"activity change, negative = cytotoxicity",outcome
CO[C@H]1CN(C)C(=O)c2cc(NS(=O)(=O)CC(F)(F)F)ccc2OC[C@H](C)N(Cc2cccnc2)C[C@@H]1C,14.7% (inactive),–
C[C@@H]1CCCCO[C@@H](CN(C)Cc2ccc(C(F)(F)F)cc2)[C@@H](C)CN([C@@H](C)CO)C(=O)c2cc(NS(=O)(=O)c3cn(C)cn3)ccc2O1,-11.9% [at 23.5 µM] (inactive),–
CCNC(=O)Nc1ccc2c(c1)C(=O)N(C)[C@H]1CC[C@H](CC(=O)N[C@@H](C)c3ccccc3)O[C@H]1CO2,4.9% (inactive),–
C/C=C/c1cnc2c(c1)C(=O)N([C@@H](C)CO)C[C@@H](C)[C@@H](CN(C)C(=O)C1CCCCC1)O2,2.3% (inactive),–
COc1ccc(S(=O)(=O)Nc2ccc3c(c2)C(=O)N([C@H](C)CO)C[C@@H](C)[C@@H](CN(C)C(=O)Nc2ccccc2)O3)cc1,6.3% (inactive),–
Cc1cc(C(=O)Nc2cccc3c2O[C@H](CN(C)S(=O)(=O)c2ccccc2)[C@H](C)CN([C@H](C)CO)C3=O)n(C)n1,10.2% (inactive),–
CNC(=O)C[C@H]1CC[C@H]2[C@@H](COc3ccc(NC(=O)Nc4ccccc4)cc3C(=O)N2C)O1,0.493% (inactive),–
CCNC(=O)Nc1ccc2c(c1)C(=O)N(C)[C@@H]1CC[C@H](CC(=O)N[C@@H](C)c3ccccc3)O[C@@H]1CO2,4.31% (inactive),–
CC(=O)N1[C@H](CO)[C@H](c2ccc(-c3ccccc3)cc2)[C@H]1CNC(=O)C1CC1,1.88% (inactive),–
CCC(=O)N1C[C@H](O)COC[C@@H]2O[C@@H](CC(=O)NCc3ccccc3Cl)CC[C@H]21,5.25% (inactive),–
C[C@@H]1CN([C@@H](C)CO)C(=O)c2cccc(NC(=O)c3ccncc3)c2O[C@H]1CN(C)C(=O)Nc1ccccc1,20.8% (inactive),–
CN1C(=O)N[C@@H]2c3ccccc3O[C@@]1(C)[C@@H]2COC(=O)c1ccccc1,-0.167% (inactive),–
C[C@@H]1CN([C@H](C)CO)C(=O)c2cc(NC(=O)CCC(F)(F)F)ccc2O[C@@H](C)CCCCO[C@@H]1CN(C)C(=O)c1ccncc1,6.26% [at 23.5 µM] (inactive),–
COc1ccccc1CNC(=O)C[C@@H]1C[C@H]2c3cc(NC(=O)Nc4ccccc4F)ccc3O[C@H]2[C@@H](CO)O1,-3.54% (inactive),–
O=C(NCC[C@H]1CC[C@H](NS(=O)(=O)c2ccc(F)cc2)[C@@H](CO)O1)c1ccc2c(c1)OCO2,-3.12% (inactive),–
O=C(NCc1ccc(F)cc1)C1C2C=CC3(CN(Cc4cccnc4)C(=O)C13)O2 (centres undefined),5.08% (inactive),–
COc1ccccc1CNC(=O)C[C@@H]1C[C@@H]2c3cc(NC(=O)Nc4ccccc4F)ccc3O[C@@H]2[C@H](CO)O1,-9.17% (inactive),–
O=C(C[C@H]1C[C@@H]2c3cc(NC(=O)CC4CC4)ccc3O[C@@H]2[C@@H](CO)O1)NCc1cccc(F)c1,2.21% (inactive),–
CCCNC(=O)C[C@H]1C[C@H]2c3cc(NC(=O)Nc4ccc(OC)cc4)ccc3O[C@H]2[C@@H](CO)O1,6.73% (inactive),–
Cc1ccc(S(=O)(=O)N[C@@H]2CCCN(Cc3cccc(OCCO)c3)C2)cc1,1.87% [at 21 µM] (inactive),–

SMILES,"activity change, negative = cytotoxicity",outcome
COc1ccccc1CNC(=O)C[C@@H]1CC[C@@H]2[C@H](COC[C@@H](O)CN2Cc2ccccc2)O1,1.56% (inactive),–
C[C@@H]1CN([C@@H](C)CO)C(=O)c2cc(NC(=O)CCN3CCOCC3)ccc2O[C@@H]1CN(C)Cc1ccc(C(=O)O)cc1,7.44% (inactive),–
C[C@H]1CN([C@@H](C)CO)C(=O)c2cc(Br)cnc2O[C@@H]1CN(C)Cc1ccccn1,17.5% (inactive),–
Cc1cc(C)c(NC(=O)C2CCCCN2C)c(C)c1 (centres undefined),-0.645% (inactive),–
COCC(=O)Nc1ccc2c(c1)C(=O)N(C)C[C@@H](OC)[C@H](C)CN(Cc1ccccc1)[C@@H](C)CO2,2.95% (inactive),–
COc1ccc(-n2ncc3c(SCC(=O)OC(C)C)ncnc32)cc1,-12.9% (inactive),–
Cc1noc(C)c1S(=O)(=O)Nc1ccc2c(c1)C(=O)N([C@H](C)CO)C[C@@H](C)[C@H](CN(C)Cc1ccccc1)OCCCC[C@H](C)O2,-7.28% (inactive),–
O=C(NC1CCCC1)N1CCCCN2[C@H](CO)[C@@H](c3ccc(-c4cncnc4)cc3)[C@H]2C1,11.3% (inactive),–
C[C@H](CO)N1C[C@H](C)[C@@H](CN(C)Cc2cccc(C(F)(F)F)c2)OCc2cnnn2CCCC1=O,3.48% (inactive),–
C[C@H](NC(=O)C[C@@H]1CC[C@@H]2[C@H](COC[C@@H](O)CN2C(=O)Nc2cccc(F)c2)O1)c1ccccc1,7.63% (inactive),–
O=C(C[C@@H]1C[C@@H]2c3cc(NC(=O)Nc4ccc(F)cc4)ccc3O[C@@H]2[C@@H](CO)O1)NCC1CC1,7.64% [at 23.5 µM] (inactive),–
C[C@@H]1CCCCO[C@H](CN(C)C(=O)c2ccccc2)[C@@H](C)CN([C@@H](C)CO)C(=O)c2cc(NC(=O)c3ccccc3)ccc2O1,11.5% (inactive),–
Cc1ccc(NC(=O)[C@H](C)NC(=O)C2CCN(C(=O)[C@@H](N)C(C)C)CC2)cc1,-17.7% (inactive),–
Cc1ccc(C)c(NC(=O)C2(C)CCCN2C(=O)C(C)C)c1 (centres undefined),–,inactive
Cc1noc(C)c1NC(=O)N(C)C[C@@H]1Oc2ccc(NC(=O)NC(C)C)cc2CC(=O)N([C@H](C)CO)C[C@H]1C,-0.824% (inactive),–
COc1ccc(CN(C)C[C@@H]2Oc3ccc(NC(=O)Nc4ccc(F)cc4)cc3CC(=O)N([C@H](C)CO)C[C@H]2C)cc1,-5.5% (inactive),–
CC(C)CC#Cc1cnc2c(c1)C(=O)N([C@H](C)CO)C[C@@H](C)[C@@H](CN(C)C(=O)c1ccc3c(c1)OCO3)O2,-2.03% (inactive),–
CN1C(=O)c2cc(NS(C)(=O)=O)ccc2OC[C@@H]2O[C@@H](CC(=O)O)CC[C@H]21,3.06% (inactive),–
C[C@@H]1CN([C@H](C)CO)C(=O)CCCn2cc(nn2)CO[C@@H]1CN(C)C(=O)CCCN(C)C,1.03% (inactive),–
